From PubChem BioAssay (EPA / NIEHS) come the findings set out here.

Each structure is given as a SMILES string. Results filed as inconclusive are left out. The source made the active and inactive calls. Rule for the calls: active = hit-call score of the fitted dose curve at least 0.9, where 1 is the maximum; inconclusive = response in the unintended direction; inactive = score below 0.9.

Assay [1] addresses Retinoic acid receptor alpha (Homo sapiens) (UniProt P10276). In words: ATG_RARa_TRANS: Attagene TRANS-FACTORIAL HepG2 Assay for human Retinoic Acid Receptor alpha (RARa) (AID 2283005). The gist of the method:
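HepG2 cells transiently transfected with multiple reporter units expressing chimeric RARα-GAL4 fusion, with GAL4-UAS-driven reporters. After 24 h compound exposure, reporter mRNA induction quantified by RT-PCR and capillary electrophoresis with fluorescent labeling; gain-of-signal fitted relative to DMSO control.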

The target in assay [2] is Peroxisome proliferator-activated receptor gamma (Homo sapiens) (UniProt P37231). In words: ATG_PPARg_TRANS: Attagene TRANS-FACTORIAL HepG2 Assay for human Peroxisome Proliferator-activated Receptor-gamma (PPARg) (AID 2283007). In short, it runs like this: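 Liver-derived HepG2 cells expressing an exogenous NR-Gal4 chimera alongside GAL4-UAS reporter genes; 24 h exposure. Fluorescence of reporter RT-PCR products, separated by capillary electrophoresis, gives mRNA induction relative to DMSO.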

Assay [3] deals with Nuclear receptor subfamily 1 group I member 2 (Homo sapiens) (UniProt O75469). In words: ATG_PXR_TRANS: Attagene TRANS-FACTORIAL HepG2 Assay for human Pregnane X Receptor (PXR) (AID 2283008). The gist of the method: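 Transactivation by exogenous PXR–GAL4 fusion measured as reporter transcript induction after 24 h compound treatment of transfected human HepG2 cells. Read-out via RT-PCR and capillary electrophoresis of labelled fragments, fitted upward relative to DMSO.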

The target in assay [4] is human Retinoic Acid Receptor gamma (RARg), RARG (gene 5916) (UniProt P13631). In words: ATG_RARg_TRANS: Attagene TRANS-FACTORIAL HepG2 Assay for human Retinoic Acid Receptor gamma (RARg) (AID 2283009). The gist of the method:
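Readout: reporter transcript levels via RT-PCR, 6-FAM primer-extension labelling, HpaI digestion and capillary electrophoresis. Cells: HepG2 carrying transfected RARg-GAL4 chimera plus UAS reporter set. Dosing 24 h; DMSO negative control.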

For assay [5], the target named is human RAR-related Orphan Receptor gamma (RORg), RORC (gene 6097) (UniProt P51449). In words: ATG_RORg_TRANS: Attagene TRANS-FACTORIAL HepG2 Assay for human RAR-related Orphan Receptor gamma (RORg) (AID 2283011). The gist of the method:
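Reporter transcripts from a transfected RORg-GAL4 chimera in HepG2 cells were quantified 24 h after dosing by RT-PCR, 6-FAM labelling, HpaI digestion and capillary electrophoresis; increases over DMSO baseline were fitted.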

The target in assay [6] is human Vitamin D Receptor (VDR), VDR (gene 7421) (UniProt P11473). In words: ATG_VDR_TRANS: Attagene TRANS-FACTORIAL HepG2 Assay for human Vitamin D Receptor (VDR) (AID 2283022). In short, it runs like this:
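Transactivation by an exogenous VDR-Gal4 chimera in transiently transfected HepG2 cells was measured as reporter transcript level 24 hours after chemical treatment. RT-PCR products were analysed by capillary electrophoresis and fitted in the positive direction relative to DMSO.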

Assay [7] concerns the target Retinoic acid receptor RXR-alpha (Homo sapiens) (UniProt P19793). In words: ATG_RXRa_TRANS: Attagene TRANS-FACTORIAL HepG2 Assay for human Retinoid X Receptor alpha (RXRa) (AID 2283012). The gist of the method:
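Read-out: fluorescent reporter-transcript fragments quantified by capillary electrophoresis after RT-PCR. Transiently transfected HepG2 cells carrying GAL4-UAS reporters and NR-GAL4 chimeras were exposed to chemical for 24 h; activity scored as increase over DMSO.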

The target of assay [8] is human Thyroid Receptor alpha (THRa1), THRA (gene 7067) (UniProt P10827). In words: ATG_THRa1_TRANS: Attagene TRANS-FACTORIAL HepG2 Assay for human Thyroid Receptor alpha (THRa1) (AID 2283014). In short, it runs like this:
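Transcripts from GAL4-UAS-driven reporters, measured after 24 h compound exposure by RT-PCR plus capillary electrophoresis of 6-FAM-labeled fragments, were fitted for gain of signal relative to DMSO. Cells: transiently transfected HepG2 expressing NR-Gal4 chimeras.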

Assay [9] has as its target human RAR-related Orphan Receptor beta (RORb), RORB (gene 6096) (UniProt Q92753). In words: ATG_RORb_TRANS: Attagene TRANS-FACTORIAL HepG2 Assay for human RAR-related Orphan Receptor beta (RORb) (AID 2283010). In short, it runs like this: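 HepG2, transient MRTU transfection (GAL4-UAS reporters, exogenous NR-Gal4 chimeras); 24 h compound exposure; total RNA → RT-PCR → 6-FAM primer extension → HpaI digest → CE fluorescence. Positive direction vs DMSO baseline.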

For assay [10], the target named is human Retinoid X Receptor beta (RXRb), RXRB (gene 6257) (UniProt P28702). In words: ATG_RXRb_TRANS: Attagene TRANS-FACTORIAL HepG2 Assay for human Retinoid X Receptor beta (RXRb) (AID 2283013). In short, it runs like this:
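Read-out: reporter mRNA induction via RT-PCR plus capillary electrophoresis fluorescence, analysed as signal increase relative to DMSO. Cells were human HepG2, transiently transfected with GAL4-UAS reporter constructs and chimeric receptor-Gal4 fusions, dosed for 24 h.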

One may read the AC50 as the concentration at which the activity in the assay is half-maximal.

human Retinoid X Receptor beta (RXRb), RXRB (gene 6257), sequence (P28702 whole entry, looked up, the tested form may be a part): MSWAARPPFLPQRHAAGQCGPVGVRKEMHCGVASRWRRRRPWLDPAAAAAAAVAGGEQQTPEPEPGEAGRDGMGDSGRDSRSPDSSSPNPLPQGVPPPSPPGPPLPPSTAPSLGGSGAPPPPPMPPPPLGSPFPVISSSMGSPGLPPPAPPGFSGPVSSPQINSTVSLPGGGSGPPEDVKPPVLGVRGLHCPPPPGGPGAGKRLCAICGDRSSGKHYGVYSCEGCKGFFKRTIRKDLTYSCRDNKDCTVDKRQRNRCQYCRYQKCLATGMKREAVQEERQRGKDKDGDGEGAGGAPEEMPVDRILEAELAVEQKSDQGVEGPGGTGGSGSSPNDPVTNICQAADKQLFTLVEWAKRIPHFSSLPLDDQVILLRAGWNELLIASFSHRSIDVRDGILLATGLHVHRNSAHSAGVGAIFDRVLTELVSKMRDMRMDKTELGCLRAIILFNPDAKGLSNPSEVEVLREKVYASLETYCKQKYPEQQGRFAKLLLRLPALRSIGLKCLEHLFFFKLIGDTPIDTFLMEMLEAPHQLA
human Retinoic Acid Receptor gamma (RARg), RARG (gene 5916), sequence (P13631 whole entry, looked up, the tested form may be a part): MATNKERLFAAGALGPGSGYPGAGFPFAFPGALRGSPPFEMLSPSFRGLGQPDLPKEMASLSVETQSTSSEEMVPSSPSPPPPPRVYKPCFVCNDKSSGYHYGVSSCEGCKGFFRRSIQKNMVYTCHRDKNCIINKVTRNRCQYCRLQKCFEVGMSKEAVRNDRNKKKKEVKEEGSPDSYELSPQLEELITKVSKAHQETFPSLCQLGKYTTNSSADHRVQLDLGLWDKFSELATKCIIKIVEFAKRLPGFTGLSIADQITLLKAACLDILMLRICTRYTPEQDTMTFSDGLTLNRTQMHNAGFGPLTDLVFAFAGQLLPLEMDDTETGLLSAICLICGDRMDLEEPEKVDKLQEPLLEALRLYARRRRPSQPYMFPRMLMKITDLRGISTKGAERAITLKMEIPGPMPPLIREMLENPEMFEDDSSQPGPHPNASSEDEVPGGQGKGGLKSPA
human RAR-related Orphan Receptor gamma (RORg), RORC (gene 6097), sequence (P51449 whole entry, looked up, the tested form may be a part): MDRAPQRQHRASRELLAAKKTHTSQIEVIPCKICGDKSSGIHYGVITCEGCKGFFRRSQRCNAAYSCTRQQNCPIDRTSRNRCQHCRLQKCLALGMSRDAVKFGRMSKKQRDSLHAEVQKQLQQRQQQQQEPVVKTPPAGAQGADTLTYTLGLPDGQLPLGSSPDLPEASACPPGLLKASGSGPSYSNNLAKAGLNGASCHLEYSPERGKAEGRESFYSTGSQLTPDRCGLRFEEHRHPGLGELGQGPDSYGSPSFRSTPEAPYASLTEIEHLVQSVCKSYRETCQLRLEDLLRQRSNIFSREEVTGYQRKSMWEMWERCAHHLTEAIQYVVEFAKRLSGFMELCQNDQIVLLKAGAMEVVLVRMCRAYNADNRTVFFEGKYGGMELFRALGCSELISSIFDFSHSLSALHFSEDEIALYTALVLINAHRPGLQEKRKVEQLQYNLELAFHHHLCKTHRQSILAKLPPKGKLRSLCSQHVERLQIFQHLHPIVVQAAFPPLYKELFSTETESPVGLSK
Peroxisome proliferator-activated receptor gamma (Homo sapiens), sequence (P37231 whole entry, looked up, the tested form may be a part): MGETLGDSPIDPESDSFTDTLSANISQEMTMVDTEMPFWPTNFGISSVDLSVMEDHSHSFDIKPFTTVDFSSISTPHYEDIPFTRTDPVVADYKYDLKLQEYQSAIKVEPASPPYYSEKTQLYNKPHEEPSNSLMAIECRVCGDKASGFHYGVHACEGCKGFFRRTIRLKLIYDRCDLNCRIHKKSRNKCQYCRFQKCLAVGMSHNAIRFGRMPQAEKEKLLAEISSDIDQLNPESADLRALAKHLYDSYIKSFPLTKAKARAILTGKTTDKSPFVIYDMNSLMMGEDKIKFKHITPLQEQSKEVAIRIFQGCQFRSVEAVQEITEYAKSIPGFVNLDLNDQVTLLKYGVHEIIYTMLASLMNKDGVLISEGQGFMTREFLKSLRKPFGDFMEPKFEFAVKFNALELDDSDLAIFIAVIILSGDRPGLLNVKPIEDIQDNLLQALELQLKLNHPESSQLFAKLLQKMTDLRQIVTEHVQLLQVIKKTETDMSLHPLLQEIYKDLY
Nuclear receptor subfamily 1 group I member 2 (Homo sapiens), sequence (O75469 whole entry, looked up, the tested form may be a part): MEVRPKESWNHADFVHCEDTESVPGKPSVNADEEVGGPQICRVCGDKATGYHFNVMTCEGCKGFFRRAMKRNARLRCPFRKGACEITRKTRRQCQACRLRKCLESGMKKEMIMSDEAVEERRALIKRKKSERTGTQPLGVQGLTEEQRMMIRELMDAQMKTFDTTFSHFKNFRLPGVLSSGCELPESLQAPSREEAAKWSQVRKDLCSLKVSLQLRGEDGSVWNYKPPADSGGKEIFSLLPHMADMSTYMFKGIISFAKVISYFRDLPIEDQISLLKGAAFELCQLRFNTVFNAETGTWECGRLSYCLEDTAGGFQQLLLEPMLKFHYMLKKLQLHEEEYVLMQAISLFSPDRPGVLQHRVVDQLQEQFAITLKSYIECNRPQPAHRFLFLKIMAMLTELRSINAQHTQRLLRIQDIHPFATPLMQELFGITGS
human Vitamin D Receptor (VDR), VDR (gene 7421), sequence (P11473 whole entry, looked up, the tested form may be a part): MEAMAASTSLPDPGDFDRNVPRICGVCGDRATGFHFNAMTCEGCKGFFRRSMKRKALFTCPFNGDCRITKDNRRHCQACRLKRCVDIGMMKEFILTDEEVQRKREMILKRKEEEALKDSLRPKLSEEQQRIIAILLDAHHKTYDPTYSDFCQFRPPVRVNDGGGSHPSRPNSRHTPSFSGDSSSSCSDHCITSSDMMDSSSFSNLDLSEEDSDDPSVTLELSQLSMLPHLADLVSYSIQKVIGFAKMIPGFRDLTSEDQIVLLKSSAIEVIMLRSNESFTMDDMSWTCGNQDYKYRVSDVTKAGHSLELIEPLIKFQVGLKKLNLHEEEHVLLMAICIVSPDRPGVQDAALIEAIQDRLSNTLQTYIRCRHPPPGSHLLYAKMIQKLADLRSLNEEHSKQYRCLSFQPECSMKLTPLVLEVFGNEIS
human Thyroid Receptor alpha (THRa1), THRA (gene 7067), sequence (P10827 whole entry, looked up, the tested form may be a part): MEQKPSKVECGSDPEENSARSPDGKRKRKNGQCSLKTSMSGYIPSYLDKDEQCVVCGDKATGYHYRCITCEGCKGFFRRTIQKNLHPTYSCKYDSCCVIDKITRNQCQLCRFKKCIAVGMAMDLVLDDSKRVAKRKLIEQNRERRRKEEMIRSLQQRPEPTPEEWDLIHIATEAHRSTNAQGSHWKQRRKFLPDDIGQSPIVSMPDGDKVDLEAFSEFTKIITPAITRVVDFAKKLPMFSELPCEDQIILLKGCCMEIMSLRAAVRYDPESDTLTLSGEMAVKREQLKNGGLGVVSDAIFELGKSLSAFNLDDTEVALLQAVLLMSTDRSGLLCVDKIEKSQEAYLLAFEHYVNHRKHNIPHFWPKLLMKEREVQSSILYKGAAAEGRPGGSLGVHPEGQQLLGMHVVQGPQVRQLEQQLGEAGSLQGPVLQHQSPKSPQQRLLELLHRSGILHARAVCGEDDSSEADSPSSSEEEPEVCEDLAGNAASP
Retinoic acid receptor alpha (Homo sapiens), sequence (P10276 whole entry, looked up, the tested form may be a part): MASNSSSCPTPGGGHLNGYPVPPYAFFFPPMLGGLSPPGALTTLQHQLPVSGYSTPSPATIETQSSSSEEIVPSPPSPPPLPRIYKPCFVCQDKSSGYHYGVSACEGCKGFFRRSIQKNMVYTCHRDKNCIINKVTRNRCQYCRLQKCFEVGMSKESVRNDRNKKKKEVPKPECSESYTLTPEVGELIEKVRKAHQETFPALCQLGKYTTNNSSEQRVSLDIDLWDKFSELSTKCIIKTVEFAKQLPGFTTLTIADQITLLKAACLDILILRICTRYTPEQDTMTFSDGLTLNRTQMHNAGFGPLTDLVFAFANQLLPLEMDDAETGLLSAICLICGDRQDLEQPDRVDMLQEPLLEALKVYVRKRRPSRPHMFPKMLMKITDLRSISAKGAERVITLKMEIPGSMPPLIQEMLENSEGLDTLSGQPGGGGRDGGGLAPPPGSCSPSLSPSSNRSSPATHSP
Retinoic acid receptor RXR-alpha (Homo sapiens), sequence (P19793 whole entry, looked up, the tested form may be a part): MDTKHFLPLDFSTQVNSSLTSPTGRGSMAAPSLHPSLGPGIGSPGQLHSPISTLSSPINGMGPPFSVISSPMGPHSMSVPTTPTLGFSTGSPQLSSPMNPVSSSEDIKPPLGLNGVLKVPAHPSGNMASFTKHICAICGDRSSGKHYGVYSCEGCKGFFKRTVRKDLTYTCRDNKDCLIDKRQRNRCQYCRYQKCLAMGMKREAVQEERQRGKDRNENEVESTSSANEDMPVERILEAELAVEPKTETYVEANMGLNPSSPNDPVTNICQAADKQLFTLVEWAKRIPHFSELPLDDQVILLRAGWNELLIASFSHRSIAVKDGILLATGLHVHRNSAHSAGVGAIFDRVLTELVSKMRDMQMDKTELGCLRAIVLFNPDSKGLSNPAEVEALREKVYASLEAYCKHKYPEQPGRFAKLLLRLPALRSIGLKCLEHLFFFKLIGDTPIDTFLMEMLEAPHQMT
human RAR-related Orphan Receptor beta (RORb), RORB (gene 6096), sequence (Q92753 whole entry, looked up, the tested form may be a part): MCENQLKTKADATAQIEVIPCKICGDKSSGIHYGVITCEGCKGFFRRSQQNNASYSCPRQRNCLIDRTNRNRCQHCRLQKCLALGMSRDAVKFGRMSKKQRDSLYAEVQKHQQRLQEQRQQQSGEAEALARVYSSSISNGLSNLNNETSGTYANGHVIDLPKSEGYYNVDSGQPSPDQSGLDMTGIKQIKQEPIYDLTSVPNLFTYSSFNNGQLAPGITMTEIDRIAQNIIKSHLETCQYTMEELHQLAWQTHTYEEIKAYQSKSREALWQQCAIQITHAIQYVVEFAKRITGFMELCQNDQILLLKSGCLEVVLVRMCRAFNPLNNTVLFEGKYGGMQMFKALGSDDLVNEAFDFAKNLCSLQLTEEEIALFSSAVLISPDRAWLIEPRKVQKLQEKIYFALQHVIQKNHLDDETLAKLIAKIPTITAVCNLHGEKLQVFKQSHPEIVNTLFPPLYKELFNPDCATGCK

In the case of `C=CCCl`, the compound was classed as inactive in [1], in assay [2], in assay [3], in assay [4], in assay [5] and in [6].
Consider `O=C(NC(=O)c1c(F)cccc1F)Nc1cc(Cl)c(F)c(Cl)c1F`, for which the compound was called inactive in assay [1], in [2], in assay [3], in [4] and in assay [5].
On to `CCN(CCO)CCO`, for which the compound was called inactive in assay [1].
Regarding `CC(c1ccc(O)cc1)c1ccc(O)cc1`, the result in [2], in [4], in assay [7] and in assay [8] was inactive. In [3], the AC50 was 27.7 µM (active).
With `N#Cc1ccc(Cl)cc1`, the compound was classed as inactive in assay [2], in assay [3], in assay [4], in assay [9], in [5] and in assay [7]. Also, the result in [10] and in [6] was inactive.
As for `CCOC(=O)c1ccccc1S(=O)(=O)NC(=O)Nc1nc(Cl)cc(OC)n1`, the compound was called inactive in [1], in [3], in [4], in assay [9], in assay [8] and in assay [6].
As for `O=C(Nc1ccc(Br)cc1)c1cc(Br)cc(Br)c1O`, the call in assay [1], in [4], in assay [9], in [8] and in assay [6] was inactive. Also, the results for the AC50 in assay [2] and in assay [3] were 11.7 µM (active) and 4.69 µM (active), respectively.
Turning to `CCOCn1c(-c2ccc(Cl)cc2)c(C#N)c(Br)c1C(F)(F)F`, the call in assay [1], in assay [4], in assay [7], in assay [10] and in assay [8] was inactive. The AC50 is 4.71 µM (active) in [2] and 0.561 µM (active) in assay [3].
Turning to `CCC[N+](CCC)(CCC)CCC`, the result in assay [1], in [3], in assay [4], in [9], in assay [7] and in assay [10] was inactive.
With `O=C1C[C@@H]2OCC=C3CN4CC[C@]56c7ccccc7N1[C@H]5[C@H]2[C@H]3C[C@H]46`, the outcome in assay [2], in assay [3], in [4], in assay [7] and in [8] was inactive.
On to `O=c1[nH]c(=O)n(Cl)c(=O)n1Cl`, for which the call in assay [2], in assay [3], in assay [9], in assay [5], in assay [7] and in [10] was inactive. For the same compound, the call in [8] was inactive.
With `CNC(=O)N(C)c1nc2ccccc2s1`, the outcome in [2], in assay [9], in assay [5], in assay [10] and in assay [8] was inactive. The AC50 in assay [3] is 52.8 µM (active).
Regarding `CCC[CH2][Sn]([CH2]CCC)([CH2]CCC)[CH2]CCC`, the half-maximal activity concentration (AC50) was 3.29 µM (active) in assay [2], 9.24 µM (active) in [3], 0.866 µM (active) in [7] and 0.0334 µM (active) in [10]. In addition, the compound was called inactive in assay [4] and in assay [8].
